Data reported in ChEMBL document CHEMBL2218924, “A broad activity screen in support of a chemogenomic map for kinase signalling research and drug discovery” (Biochem J, 2013).

These compounds were tested against Tyrosine-protein kinase ABL2 (Homo sapiens) (UniProt P42684). Conditions: at 1 µM.
Sequence of Tyrosine-protein kinase ABL2 (Homo sapiens) (P42684 whole entry): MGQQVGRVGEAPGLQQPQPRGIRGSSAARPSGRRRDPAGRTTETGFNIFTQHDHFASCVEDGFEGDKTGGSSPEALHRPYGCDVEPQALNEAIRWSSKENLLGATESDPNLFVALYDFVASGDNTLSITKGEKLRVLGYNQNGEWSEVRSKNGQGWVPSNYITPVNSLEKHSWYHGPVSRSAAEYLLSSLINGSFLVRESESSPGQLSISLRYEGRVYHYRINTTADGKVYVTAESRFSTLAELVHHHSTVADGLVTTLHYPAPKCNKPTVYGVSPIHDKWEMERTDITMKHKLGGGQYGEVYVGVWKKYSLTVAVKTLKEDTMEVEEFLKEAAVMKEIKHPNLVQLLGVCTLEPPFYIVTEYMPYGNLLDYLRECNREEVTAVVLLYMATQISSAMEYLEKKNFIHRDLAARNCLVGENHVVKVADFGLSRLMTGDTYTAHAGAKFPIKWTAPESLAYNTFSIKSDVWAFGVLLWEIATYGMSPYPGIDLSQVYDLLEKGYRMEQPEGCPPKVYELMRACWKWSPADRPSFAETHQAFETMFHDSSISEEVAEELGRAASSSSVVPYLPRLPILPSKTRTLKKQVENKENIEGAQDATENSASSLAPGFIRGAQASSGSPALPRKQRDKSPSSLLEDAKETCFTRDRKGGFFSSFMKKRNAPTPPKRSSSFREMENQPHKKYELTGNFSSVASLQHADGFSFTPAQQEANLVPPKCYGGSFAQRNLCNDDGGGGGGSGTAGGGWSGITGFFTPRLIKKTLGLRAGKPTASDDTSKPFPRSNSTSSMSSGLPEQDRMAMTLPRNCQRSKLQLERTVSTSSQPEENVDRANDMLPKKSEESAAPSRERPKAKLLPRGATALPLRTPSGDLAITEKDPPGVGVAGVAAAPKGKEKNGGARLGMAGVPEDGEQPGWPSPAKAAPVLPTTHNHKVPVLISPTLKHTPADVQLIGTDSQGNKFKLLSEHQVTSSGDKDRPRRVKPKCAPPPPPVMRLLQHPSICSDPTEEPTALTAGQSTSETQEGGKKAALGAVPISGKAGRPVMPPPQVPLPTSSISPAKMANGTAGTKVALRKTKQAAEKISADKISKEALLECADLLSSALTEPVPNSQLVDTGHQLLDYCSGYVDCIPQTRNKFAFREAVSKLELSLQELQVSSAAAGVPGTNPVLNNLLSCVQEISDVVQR

SMILES | residual activity [%]
N/C(=N\[N+](=O)[O-])N/N=C\c1ccc(-c2cccc([N+](=O)[O-])c2)o1 | 96
COc1cc(OC)c(/C=C2\C(=O)Nc3ccccc32)c(OC)c1 | 123
COc1ccc2c(c[n+](C)c3c4cc5c(cc4ccc23)OCO5)c1OC | 92
CCn1cnc2c(Nc3cccc(Cl)c3)nc(N[C@@H]3CCCC[C@@H]3N)nc21 | 62
c1cc(-c2cnn3cc(-c4ccc(OCCN5CCCCC5)cc4)cnc23)ccn1 | 12
COC(=O)[C@@]1(O)C[C@H]2O[C@]1(C)n1c3ccccc3c3c4c(c5c6ccccc6n2c5c31)C(=O)NC4 | 79
COc1cc2ncnc(Nc3ccc(OCc4ccccc4)cc3)c2cc1OC | 103
O=c1[nH]c2ccccc2n1C1CCN(Cc2ccc(-c3nc4cc5[nH]cnc5cc4nc3-c3ccccc3)cc2)CC1 | 117
CCc1nc(-c2ccc(OC)cc2)[nH]c1-c1ccncc1 | 104
O=C1Nc2ccc3ncsc3c2/C1=C/c1c[nH]cn1 | 82
CC(C)[C@H](CO)Nc1nc(Nc2cccc(Cl)c2)c2ncn(C(C)C)c2n1 | 22
O=[N+]([O-])/C=C/c1ccc2c(c1)OCO2 | 104

Each compound was assayed against Tyrosine-protein kinase ABL2 (Homo sapiens) (UniProt P42684). Conditions: at 10 µM.

SMILES | residual activity [%]
N/C(=N\[N+](=O)[O-])N/N=C\c1ccc(-c2cccc([N+](=O)[O-])c2)o1 | 83
C[S+]([O-])c1ccc(-c2nc(-c3ccc(F)cc3)c(-c3ccncc3)[nH]2)cc1 (stereo unspecified) | 55
CC(C)(C)c1cc(C=C(C#N)C#N)cc(Br)c1O | 51
COc1cc(OC)c(/C=C2\C(=O)Nc3ccccc32)c(OC)c1 | 77
COc1ccc2c(c[n+](C)c3c4cc5c(cc4ccc23)OCO5)c1OC | 82
CCn1cnc2c(Nc3cccc(Cl)c3)nc(N[C@@H]3CCCC[C@@H]3N)nc21 | 13
c1cc(-c2cnn3cc(-c4ccc(OCCN5CCCCC5)cc4)cnc23)ccn1 | 1
COC(=O)[C@@]1(O)C[C@H]2O[C@]1(C)n1c3ccccc3c3c4c(c5c6ccccc6n2c5c31)C(=O)NC4 | 35
COc1cc2ncnc(Nc3ccc(OCc4ccccc4)cc3)c2cc1OC | 96
O=c1[nH]c2ccccc2n1C1CCN(Cc2ccc(-c3nc4cc5[nH]cnc5cc4nc3-c3ccccc3)cc2)CC1 | 89
CCc1nc(-c2ccc(OC)cc2)[nH]c1-c1ccncc1 | 75
COc1ccc2c(c1)/C(=C/c1cnc[nH]1)C(=O)N2 | 47
O=C1Nc2ccc3ncsc3c2/C1=C/c1c[nH]cn1 | 33
O=C1c2ccccc2-c2nc3nnnn3nc21 | 113
CC(C)[C@H](CO)Nc1nc(Nc2cccc(Cl)c2)c2ncn(C(C)C)c2n1 | 1
O=[N+]([O-])/C=C/c1ccc2c(c1)OCO2 | 92

These compounds were tested against T1, Aurora kinase A (Homo sapiens) (UniProt O14965). Conditions: at 1 µM.
T1 sequence (whole entry): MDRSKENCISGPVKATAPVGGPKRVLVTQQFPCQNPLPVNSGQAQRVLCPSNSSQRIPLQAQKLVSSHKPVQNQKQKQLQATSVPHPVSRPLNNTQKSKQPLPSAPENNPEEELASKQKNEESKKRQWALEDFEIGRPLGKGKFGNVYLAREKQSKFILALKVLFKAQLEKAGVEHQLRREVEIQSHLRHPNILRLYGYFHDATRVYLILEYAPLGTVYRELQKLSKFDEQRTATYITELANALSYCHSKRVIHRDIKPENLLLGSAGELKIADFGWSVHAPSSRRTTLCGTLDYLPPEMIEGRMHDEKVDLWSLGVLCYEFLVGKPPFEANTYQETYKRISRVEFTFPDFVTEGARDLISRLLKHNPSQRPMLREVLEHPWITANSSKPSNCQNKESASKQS

SMILES | residual activity [%]
C[S+]([O-])c1ccc(-c2nc(-c3ccc(F)cc3)c(-c3ccncc3)[nH]2)cc1 (stereo unspecified) | 117
CC(C)(C)c1cc(C=C(C#N)C#N)cc(Br)c1O | 104
COc1cc(OC)c(/C=C2\C(=O)Nc3ccccc32)c(OC)c1 | 107
COc1ccc2c(c[n+](C)c3c4cc5c(cc4ccc23)OCO5)c1OC | 83
O=C1NC(=O)c2c1c1c3ccccc3n3c1c1c2c2ccccc2n1C1CCC3O1 | 95
CCn1cnc2c(Nc3cccc(Cl)c3)nc(N[C@@H]3CCCC[C@@H]3N)nc21 | 85
c1cc(-c2cnn3cc(-c4ccc(OCCN5CCCCC5)cc4)cnc23)ccn1 | 64
COC(=O)[C@@]1(O)C[C@H]2O[C@]1(C)n1c3ccccc3c3c4c(c5c6ccccc6n2c5c31)C(=O)NC4 | 2
COc1cc2ncnc(Nc3ccc(OCc4ccccc4)cc3)c2cc1OC | 41
O=c1[nH]c2ccccc2n1C1CCN(Cc2ccc(-c3nc4cc5[nH]cnc5cc4nc3-c3ccccc3)cc2)CC1 | 70
COc1ccc2c(c1)/C(=C/c1cnc[nH]1)C(=O)N2 | 42
O=C1Nc2ccc3ncsc3c2/C1=C/c1c[nH]cn1 | 0
O=C1c2ccccc2-c2nc3nnnn3nc21 | 71
O=[N+]([O-])/C=C/c1ccc2c(c1)OCO2 | 99

The compounds below were run against T1, Aurora kinase A (Homo sapiens). Conditions: at 10 µM.

SMILES | residual activity [%]
C[S+]([O-])c1ccc(-c2nc(-c3ccc(F)cc3)c(-c3ccncc3)[nH]2)cc1 (stereo unspecified) | 118
CC(C)(C)c1cc(C=C(C#N)C#N)cc(Br)c1O | 122
COc1cc(OC)c(/C=C2\C(=O)Nc3ccccc32)c(OC)c1 | 107
COc1ccc2c(c[n+](C)c3c4cc5c(cc4ccc23)OCO5)c1OC | 75
O=C1NC(=O)c2c1c1c3ccccc3n3c1c1c2c2ccccc2n1C1CCC3O1 | 88
CCn1cnc2c(Nc3cccc(Cl)c3)nc(N[C@@H]3CCCC[C@@H]3N)nc21 | 68
c1cc(-c2cnn3cc(-c4ccc(OCCN5CCCCC5)cc4)cnc23)ccn1 | 48
COC(=O)[C@@]1(O)C[C@H]2O[C@]1(C)n1c3ccccc3c3c4c(c5c6ccccc6n2c5c31)C(=O)NC4 | -1
COc1cc2ncnc(Nc3ccc(OCc4ccccc4)cc3)c2cc1OC | 38
O=c1[nH]c2ccccc2n1C1CCN(Cc2ccc(-c3nc4cc5[nH]cnc5cc4nc3-c3ccccc3)cc2)CC1 | 92
COc1ccc2c(c1)/C(=C/c1cnc[nH]1)C(=O)N2 | 2
O=C1Nc2ccc3ncsc3c2/C1=C/c1c[nH]cn1 | -2
CC(C)[C@H](CO)Nc1nc(Nc2cccc(Cl)c2)c2ncn(C(C)C)c2n1 | 72
O=[N+]([O-])/C=C/c1ccc2c(c1)OCO2 | 109
